# Experimental data taken from article PMC11062922 (Nature Chemical Biology, 2023).
# Like-named read-outs stand apart in the source and are kept apart here.
# What was measured:
# Parameters in all cases: species or system human, MV4-11 + K-562 + COLO205 + SK-N-BE2 + OVCAR-8
# ACVR1B = settings: read-out: apparent Kd, compound concentrations: 100 nM and 1000 nM (sheet 'Samples'), n = 1
# ACVR1 = settings: read-out: apparent Kd, compound concentrations: 100 nM and 1000 nM (sheet 'Samples'), n = 1
# BTK = settings: read-out: apparent Kd, compound concentrations: 100 nM and 1000 nM (sheet 'Samples'), n = 1
# CDK16 = settings: read-out: apparent Kd, compound concentrations: 100 nM and 1000 nM (sheet 'Samples'), n = 1
# CSK = settings: read-out: apparent Kd, compound concentrations: 100 nM and 1000 nM (sheet 'Samples'), n = 1
# DDR1 = settings: read-out: apparent Kd, n = 1
# SIK2 = settings: read-out: apparent Kd, compound concentrations: 100 nM and 1000 nM (sheet 'Samples'), n = 1
# SRC = settings: read-out: apparent Kd, compound concentrations: 100 nM and 1000 nM (sheet 'Samples'), n = 1
# TNK1 = settings: read-out: apparent Kd, n = 1
# ZAK = settings: read-out: apparent Kd, n = 1
# CLK4 = settings: read-out: apparent Kd, compound concentrations: 100 nM and 1000 nM (sheet 'Samples'), n = 1
# CSNK2A1;CSNK2A3 = settings: read-out: apparent Kd, n = 1
# DYRK1A = settings: read-out: apparent Kd, compound concentrations: 100 nM and 1000 nM (sheet 'Samples'), n = 1
# AKT2 = settings: read-out: apparent Kd, n = 1
# MAPK14 = settings: read-out: apparent Kd; compound concentrations:100 nM and 1000 nM (sheet 'Samples'); n = 1
# FLT3 = settings: read-out: apparent Kd, n = 1
# AURKB = settings: read-out: apparent Kd, compound concentrations: 100 nM and 1000 nM (sheet 'Samples'), n = 1
# MAP2K5 = settings: read-out: apparent Kd, compound concentrations: 100 nM and 1000 nM (sheet 'Samples'), n = 1
# ACAD8 = settings: read-out: apparent Kd; compound concentrations: 100 nM and 1000 nM (sheet 'Samples'), CATDS: 1.7028042656885199E-2; n = 1
# EPHA1 = settings: read-out: apparent Kd, compound concentrations: 100 nM and 1000 nM (sheet 'Samples'), n = 1
# [1] = compound concentrations:100 nM and 1000 nM (sheet 'Samples')
smiles,measurement,setting,value
CC(C)c1nc(-c2cccc(NS(=O)(=O)c3ccccc3)c2)c(-c2ccnc(Nc3ccc4c(c3)CN(C)CC4)n2)s1 [GSK1649598A],potency estimated from few doses,ACVR1B; CATDS: 1.6553743316138101E-2,628 nM
same,potency estimated from few doses,ACVR1; CATDS: 1.3619919375172601E-2,1250 nM
same,potency estimated from few doses,BTK; CATDS: 1.37109395342906E-2,1210 nM
same,potency estimated from few doses,CDK16; CATDS: 3.5928247701673299E-2,112 nM
same,potency estimated from few doses,CSK; CATDS: 1.8899514592430999E-2,433 nM
same,potency estimated from few doses,"DDR1; compound concentrations: 100 nM and 1000 nM (sheet 'Samples'), CATDS: 1.30172526981645E-2",1520 nM
same,potency estimated from few doses,SIK2; CATDS: 1.6344481967555599E-2,653 nM
same,potency estimated from few doses,SRC; CATDS: 1.45663528778369E-2,960 nM
same,potency estimated from few doses,"TNK1; compound concentrations: 100 nM and 1000 nM (sheet 'Samples'), CATDS: 3.1602555545839801E-2",141 nM
same,potency estimated from few doses,"ZAK; compound concentrations: 100 nM and 1000 nM (sheet 'Samples'), CATDS: 1.7977927791487699E-2",495 nM
Cc1ccc(O)cc1Nc1ccnc2cc(-c3ccc(CN4CCCCC4)o3)ccc12 [GW557777X],potency estimated from few doses,ACVR1B; CATDS: 2.3041961266034101E-2,60.3 nM
same,potency estimated from few doses,ACVR1; CATDS: 2.9506962076646302E-2,25.6 nM
same,potency estimated from few doses,BTK; CATDS: 1.36078174892899E-2,960 nM
same,potency estimated from few doses,CSK; CATDS: 1.5702412967624198E-2,358 nM
same,potency estimated from few doses,"DDR1; compound concentrations: 100 nM and 1000 nM (sheet 'Samples'), CATDS: 1.3388843859825601E-2",1100 nM
same,potency estimated from few doses,SIK2; CATDS: 1.7387307110144301E-2,205 nM
same,potency estimated from few doses,SRC; CATDS: 2.30493923024673E-2,60.3 nM
same,potency estimated from few doses,"ZAK; compound concentrations: 100 nM and 1000 nM (sheet 'Samples'), CATDS: 1.4248568360294899E-2",672 nM
O=C1N=C(NCCc2ccccn2)S/C1=C\c1ccc2ncccc2c1 [RO4508346-000],potency estimated from few doses,CLK4; CATDS: 0.116533275678242,377 nM
same,potency estimated from few doses,"CSNK2A1;CSNK2A3; compound concentrations: 100 nM and 1000 nM (sheet 'Samples'), CATDS: 0.14119727464160201",262 nM
same,potency estimated from few doses,DYRK1A; CATDS: 0.223400824962835,127 nM
O=C1N=C(N[C@@H](CO)c2ccccc2)S/C1=C\c1ccc2ncccc2c1 [RO4554340-000],potency estimated from few doses,CLK4; CATDS: 0.232280366030543,478 nM
same,potency estimated from few doses,DYRK1A; CATDS: 0.16734351378465701,1030 nM
Cc1cccc(-c2cc(-c3c[nH]nc3-c3ccccn3)ccn2)c1 [GW679395X],potency estimated from few doses,AKT2; [1],2340 nM
same,potency estimated from few doses,CSNK2A1;CSNK2A3; [1],2120 nM
same,potency estimated from few doses,MAPK14,1290 nM
CS(=O)(=O)Cc1ccc(Nc2nccc(-c3c(-c4cccc(NC(=O)C5CCCCC5)c4)nn4ncccc34)n2)cc1 [GSK350559A],potency estimated from few doses,DDR1; [1],401 nM
same,potency estimated from few doses,FLT3; [1],660 nM
same,potency estimated from few doses,TNK1; [1],261 nM
Nc1nc(-c2cccnc2)c(-c2ccnc3ccccc23)s1 [GW684083X],potency estimated from few doses,ZAK; [1],1440 nM
CN1C(=O)c2ccccc2N(C)c2nc(Nc3cnn(C4CCNCC4)c3)ncc21 [XMD-17-51],potency estimated from few doses,ACVR1B; CATDS: 2.1196121470028601E-2,383 nM
same,potency estimated from few doses,ACVR1; CATDS: 1.6735726463305099E-2,805 nM
same,potency estimated from few doses,AURKB; CATDS: 0.169613052671825,6.84 nM
same,potency estimated from few doses,"DDR1; compound concentrations: 100 nM and 1000 nM (sheet 'Samples'), CATDS: 1.7451025116255701E-2",697 nM
same,potency estimated from few doses,SIK2; CATDS: 2.05809527554131E-2,416 nM
same,potency estimated from few doses,SRC; CATDS: 1.6357706357996601E-2,875 nM
same,potency estimated from few doses,"TNK1; compound concentrations: 100 nM and 1000 nM (sheet 'Samples'), CATDS: 2.1534980047370499E-2",366 nM
COc1cccc(-n2ncc3c(N/N=C/c4ccc(C(=O)NCCN(C)C)cc4)ncnc32)c1.Cl [GW784307A],potency estimated from few doses,ACVR1B; CATDS: 4.53928679778344E-2,315 nM
same,potency estimated from few doses,ACVR1; CATDS: 0.29663347499665699,12.6 nM
same,potency estimated from few doses,CDK16; CATDS: 2.5546052944154699E-2,2020 nM
same,potency estimated from few doses,CLK4; CATDS: 3.0333782570854902E-2,1010 nM
same,potency estimated from few doses,"CSNK2A1;CSNK2A3; compound concentrations: 100 nM and 1000 nM (sheet 'Samples'), CATDS: 5.2102189470279198E-2",227 nM
same,potency estimated from few doses,MAP2K5; CATDS: 2.4851428787040001E-2,2320 nM
same,potency estimated from few doses,"ZAK; compound concentrations: 100 nM and 1000 nM (sheet 'Samples'), CATDS: 3.20798372195591E-2",834 nM
CCc1nc(-c2cccc(N(C)S(=O)(=O)c3ccccc3)c2)c(-c2ccnc(Nc3ccc(N4CCN(C(C)=O)CC4)nc3)n2)s1 [GSK1645895A],potency estimated from few doses,"ZAK; compound concentrations: 100 nM and 1000 nM (sheet 'Samples'), CATDS: 0.12983068767625999",2300 nM
O=C1N=C(NCCc2cccc(F)c2)S/C1=C\c1ccc2ncccc2c1 [RO4508344-000],potency estimated from few doses,CLK4; CATDS: 0.11348899784144,644 nM
same,potency estimated from few doses,"CSNK2A1;CSNK2A3; compound concentrations: 100 nM and 1000 nM (sheet 'Samples'), CATDS: 0.10848766260937499",709 nM
same,potency estimated from few doses,DYRK1A; CATDS: 0.105735187935075,750 nM
same,potency estimated from few doses,"FLT3; compound concentrations: 100 nM and 1000 nM (sheet 'Samples'), CATDS: 0.14042863340460501",431 nM
Cl.Cl.Cl.c1ccc(Oc2ccc(Nc3ccnc4cc(-c5ccc(CN6CCNCC6)o5)ccc34)cc2)nc1.c1ccc(Oc2ccc(Nc3ccnc4cc(-c5ccc(CN6CCNCC6)o5)ccc34)cc2)nc1 [GW567142A],potency estimated from few doses,ACAD8,2040 nM
same,potency estimated from few doses,"AKT2; compound concentrations: 100 nM and 1000 nM (sheet 'Samples'), CATDS: 1.7589072796327002E-2",1790 nM
same,potency estimated from few doses,AURKB; CATDS: 2.12373497583834E-2,952 nM
same,potency estimated from few doses,BTK; CATDS: 2.14657129362281E-2,922 nM
same,potency estimated from few doses,CDK16; CATDS: 1.6285845495215501E-2,2450 nM
same,potency estimated from few doses,EPHA1; CATDS: 3.01720788002969E-2,372 nM
same,potency estimated from few doses,"FLT3; compound concentrations: 100 nM and 1000 nM (sheet 'Samples'), CATDS: 3.3367464965841198E-2",294 nM
same,potency estimated from few doses,MAP2K5; CATDS: 5.3465139975610303E-2,111 nM
same,potency estimated from few doses,SRC; CATDS: 6.9151530133692504E-2,70.8 nM
same,potency estimated from few doses,"ZAK; compound concentrations: 100 nM and 1000 nM (sheet 'Samples'), CATDS: 2.00291787525065E-2",1140 nM
COc1cccc(-n2cnc3c(N/N=C/c4ccncc4)ncnc32)c1 [GW813360X],potency estimated from few doses,MAP2K5; CATDS: 0.129253463235972,2170 nM
Cn1cc(-c2ccc3c(c2)CCN3C(=O)Cc2cc(F)cc(C(F)(F)F)c2)c2c(N)ncnc21 [GSK2635225A],potency estimated from few doses,"AKT2; compound concentrations: 100 nM and 1000 nM (sheet 'Samples'), CATDS: 0.123001791308401",1850 nM
Cn1cc(-c2ccc3c(c2)CCN3C(=O)Cc2cccc(Cl)c2)c2c(N)ncnc21 [GSK2606590A],potency estimated from few doses,AURKB; CATDS: 0.34532909823612901,968 nM
CNC(=O)c1ccccc1Nc1nc(Nc2cccc(CS(C)(=O)=O)c2)ncc1C.O=CO [GSK1520489A],potency estimated from few doses,ACVR1B; CATDS: 1.2545717700139699E-2,511 nM
same,potency estimated from few doses,AURKB; CATDS: 5.1121534714452903E-2,22.6 nM
same,potency estimated from few doses,BTK; CATDS: 3.3529613297139299E-2,46.5 nM
same,potency estimated from few doses,CLK4; CATDS: 1.6424162942173099E-2,226 nM
same,potency estimated from few doses,"CSNK2A1;CSNK2A3; compound concentrations: 100 nM and 1000 nM (sheet 'Samples'), CATDS: 1.12264805832196E-2",773 nM
same,potency estimated from few doses,"DDR1; compound concentrations: 100 nM and 1000 nM (sheet 'Samples'), CATDS: 1.3625362720769099E-2",389 nM
same,potency estimated from few doses,EPHA1; CATDS: 4.9501189051371401E-2,23.8 nM
same,potency estimated from few doses,"FLT3; compound concentrations: 100 nM and 1000 nM (sheet 'Samples'), CATDS: 1.2283454590930699E-2",550 nM
same,potency estimated from few doses,SIK2; CATDS: 1.1089332631068699E-2,813 nM
same,potency estimated from few doses,SRC; CATDS: 1.1920002971419799E-2,613 nM
same,potency estimated from few doses,"TNK1; compound concentrations: 100 nM and 1000 nM (sheet 'Samples'), CATDS: 3.8833580007227697E-2",35.6 nM
